Screens (PubChem)
aSyn yeast inh – rescues yeast growth from alpha-synuclein toxicity; Yeast expressing alpha-synuclein, growth rescue, BacTiter-Glo, 24 h; Potency, µM (top dose mostly 46.1 µM), hits mostly activators; hit rate 0.14% among 370,000; AID 652106; note: nearly all actives have a fitted effect of over 65% in size
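Screening used galactose-induced yeast with toxic alpha-synuclein levels, exposed to compound for 24 hr at 30 deg C. Cell growth, read with BacTiter-Glo luminescence, gave the measured signal.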
TDP43 rescue – TDP-43 toxicity inhibition in yeast | Potency, µM (top dose mostly 46.1 µM), hits mostly activators | TDP-43 expressing yeast growth rescue, BacTiter-Glo, 24 h | hit rate 1.8% among 410,000; note: nearly all actives have a fitted effect of over 50% in size
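Yeast cells expressing TDP-43 under galactose induction are exposed to compounds for 24 hr at 30 deg C. BacTiter-Glo luminescence measures growth, so protective compounds score as activators.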
TSG101-PTAP inh – blocks PTAP/TSG101 interaction to inhibit HIV-1 budding; Q99816; Fluorescence polarization, FITC-PTAP peptide / Tsg101 binding; Potency, µM (series often up to 115 µM), most hits filed as inhibitors; 340,000 tested, under 10 active; active = well fitted inhibition curve with a large enough effect in the main read-out, with a control signal flat, not every such curve was filed as active; inconclusive = small, poorly fitted or top-dose-only effect, or effect the other way, or a change in a side signal; inactive = no such curve, though single readings can be large or run the other way
Target sequence (Q99816 whole entry, looked up): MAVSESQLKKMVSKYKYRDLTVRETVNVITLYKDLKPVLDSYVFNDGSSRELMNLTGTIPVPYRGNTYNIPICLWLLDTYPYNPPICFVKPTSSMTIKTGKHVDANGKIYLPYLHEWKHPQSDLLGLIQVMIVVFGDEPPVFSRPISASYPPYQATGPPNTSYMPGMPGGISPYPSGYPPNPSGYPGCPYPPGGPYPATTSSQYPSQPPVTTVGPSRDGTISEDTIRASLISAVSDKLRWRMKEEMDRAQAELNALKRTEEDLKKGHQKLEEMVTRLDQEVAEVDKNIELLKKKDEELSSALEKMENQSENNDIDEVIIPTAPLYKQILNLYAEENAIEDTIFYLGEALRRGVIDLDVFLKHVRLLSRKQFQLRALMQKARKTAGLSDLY
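FP read-out: FITC-PTAP peptide, 50 nM final, binding Tsg101 binding domain, 10 uM final; 20 min, r.t.; 10 mM HEPES pH 7.5, 0.15 M NaCl, 0.01% Tween 20, 3 mM EDTA, 0.1 mM TCEP.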
FUS suppressor – suppressors of FUS proteinopathy in yeast; S. cerevisiae FUS-expressing, growth rescue, OD600, 24 h; AID 1347120; Potency, µM (top dose mostly 76.6 µM), actives largely listed as activators; hit rate 0.24% among 390,000; note: nearly all actives have a fitted effect of over 55% in size
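Toxicity suppression screen in FUS-yeast. Cells induced with 2% galactose, starting OD 0.005, treated 24hr at 30C with compounds at multiple final concentrations; growth by OD600.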
Abeta yeast res – restores growth of yeast expressing A-beta42 peptide; yeast expressing A-beta42, growth rescue, OD600, 48 h; response scale: 0% DMSO, 100% iron-clioquinol control; hit rate 0.063% among 410,000; Potency, µM (top dose mostly 46.1 µM), hits mostly activators; note: nearly all actives have a fitted effect of over 55% in size
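Growth rescue measured by 600 nm absorbance after 48 h yeast culture at 30 C with compound. Values normalized between DMSO and an equimolar ferric chloride plus clioquinol control.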
Numbers stand for hits; [ ] = dose if it differs, or a comment. In the library only some 2.1% were active in any assay of this set; here they are far more common. Unless noted, calls come from the whole dose curve; as a rule, active = well fitted curve in the direction sought with a large enough effect; inconclusive = small, poorly fitted or top-dose-only effect, or another doubt; inactive = no such curve, though single readings can be large; an effect the other way counts as inactive or inconclusive.

What do the screens show for `CC(=O)c1sc(=S)n(Cc2ccccc2)c1C`?
aSyn yeast inh: inactive; TDP43 rescue: 13µM; TSG101-PTAP inh: inactive; FUS suppressor: inactive; Abeta yeast res: inactive

Results for CC(/C=N/NC(=O)c1cc(C(C)C)[nH]n1)=C\c1ccccc1 ?
aSyn yeast inh: 3.98µM; TDP43 rescue: inactive; TSG101-PTAP inh: inactive; FUS suppressor: inactive; Abeta yeast res: inactive

Results for CCOC(=O)C1=CN(Cc2cccc(F)c2)S(=O)(=O)NC1c1ccc(F)c(Cl)c1 (centres undefined) ?
aSyn yeast inh: inactive; TDP43 rescue: inactive; TSG101-PTAP inh: inactive; FUS suppressor: inactive; Abeta yeast res: inactive

Results for COc1cc(S(=O)(=O)O)c(C)cc1N=Nc1c(O)ccc2cc(S(=O)(=O)O)ccc12 ?
aSyn yeast inh: inactive

Results for C/C(=N\Nc1cc(-c2ccccc2)nc(-c2ccc(Br)cc2)n1)c1cccc(N)c1 ?
aSyn yeast inh: inactive; TDP43 rescue: inactive; FUS suppressor: 13µM; Abeta yeast res: inactive

How did CC(SC1=NS(=O)(=O)c2ccccc21)C(=O)O (centres undefined) do in these assays?
aSyn yeast inh: inactive

How did Cc1cccc(NS(=O)(=O)c2c(C)nc3scc(C)n3c2=O)c1 do in these assays?
aSyn yeast inh: inconclusive; TDP43 rescue: 16µM; TSG101-PTAP inh: inactive; FUS suppressor: inactive; Abeta yeast res: inactive

Results for CC1CCN(C(=O)CCNS(=O)(=O)c2ccc(Br)cc2)CC1 ?
aSyn yeast inh: 3.5µM; TDP43 rescue: inactive; TSG101-PTAP inh: inactive; FUS suppressor: inactive; Abeta yeast res: inactive

How did COc1cccc(C(NC(C)=O)c2nc(-c3cccs3)cs2)c1 (centres undefined) do in these assays?
aSyn yeast inh: inactive; TDP43 rescue: inconclusive; FUS suppressor: inactive; Abeta yeast res: inactive

How did Cc1c(C(=O)Nc2nc(-c3ccccn3)cs2)oc2ccccc12 do in these assays?
aSyn yeast inh: inactive; TDP43 rescue: 6.3µM; TSG101-PTAP inh: inactive; FUS suppressor: inconclusive; Abeta yeast res: inactive

How did CN1c2ccccc2Oc2nnc(N3CCN(Cc4ccccc4)CC3)cc21 do in these assays?
aSyn yeast inh: inactive; TDP43 rescue: inactive[9.22 µM]; TSG101-PTAP inh: inactive; FUS suppressor: inactive; Abeta yeast res: inactive

How did FC(F)(F)c1nnc2c(Sc3ccccn3)nc3ccccc3n12 do in these assays?
aSyn yeast inh: inactive; TDP43 rescue: 16µM; TSG101-PTAP inh: inactive; FUS suppressor: inactive; Abeta yeast res: inactive

How did COc1ccccc1C1NC(c2ccc3c(c2)OCO3)=CC(c2cc(Br)ccc2O)N1 (centres undefined) do in these assays?
aSyn yeast inh: inactive

How did Cc1ccc(NCc2cccn2-c2nnc(N3CCC(C(=O)NCCc4ccc(Cl)cc4)CC3)s2)cc1 do in these assays?
TDP43 rescue: 35.5µM; FUS suppressor: inconclusive; Abeta yeast res: inconclusive

Results for CC1=C(C(N)=O)C(c2ccc(C)cc2)n2nc(SCc3ccccc3F)nc2N1 (centres undefined) ?
TDP43 rescue: inactive; FUS suppressor: inactive; Abeta yeast res: inactive

How did COC(=O)c1ccc(CSc2nc(C(F)F)cc(C)c2C#N)o1 do in these assays?
aSyn yeast inh: inactive; TDP43 rescue: 11µM; TSG101-PTAP inh: inactive; FUS suppressor: inactive; Abeta yeast res: inactive

Results for O=[N+]([O-])c1ccc(N2CCCCC2)cc1N1CCOCC1 ?
aSyn yeast inh: inactive; TDP43 rescue: inactive; TSG101-PTAP inh: inactive; FUS suppressor: inactive; Abeta yeast res: inactive

What do the screens show for `Cc1ccc(-c2csc(N3C(=N)SCC3=O)n2)cc1`?
aSyn yeast inh: inactive; TDP43 rescue: inactive; TSG101-PTAP inh: inactive; FUS suppressor: inactive; Abeta yeast res: inactive

Results for S=C(NCc1ccccc1)Nc1cccc(Cl)c1 ?
aSyn yeast inh: inactive; TDP43 rescue: 28µM; TSG101-PTAP inh: inconclusive; Abeta yeast res: inactive

Results for Cc1ccc(-c2nnc(SCCC(=O)Nc3ccccc3)n2C)cc1 ?
aSyn yeast inh: inactive

What do the screens show for `CC(=O)/C=C1\OCc2cc(OCc3ccccc3)ccc21`?
aSyn yeast inh: inactive; TDP43 rescue: 10µM; FUS suppressor: inactive; Abeta yeast res: inactive

Results for CCOc1ccc(C(=O)Nc2ccc(N3CCCC3)cc2)cc1 ?
aSyn yeast inh: inactive; TDP43 rescue: inactive; TSG101-PTAP inh: inactive; FUS suppressor: 35.5µM; Abeta yeast res: inactive

How did CCCSc1nc(NCc2ccco2)c2c3c(sc2n1)COC(C)(C)C3 do in these assays?
aSyn yeast inh: inactive; TDP43 rescue: 20µM; TSG101-PTAP inh: inactive; FUS suppressor: inconclusive; Abeta yeast res: inactive

How did O=C(O)/C=C/C(=O)Nc1cccc2c1-c1ccccc1C2=O do in these assays?
aSyn yeast inh: inactive; TDP43 rescue: 20µM; TSG101-PTAP inh: inactive; Abeta yeast res: inactive

What do the screens show for `COc1cc(/C=C/c2ccc3ccccc3n2)cc(OC)c1OC`?
aSyn yeast inh: inactive

How did COc1ccc(-c2oc3ccc(N4CCOCC4)cc3c2/C=C/c2ccc(OC)c(OC)c2)cc1 do in these assays?
aSyn yeast inh: inactive; TDP43 rescue: inactive; TSG101-PTAP inh: inactive; FUS suppressor: 13µM; Abeta yeast res: inactive

What do the screens show for `CSc1ccc(Cl)c(C(=O)N2CCOc3ccccc32)c1`?
aSyn yeast inh: inactive; TDP43 rescue: inconclusive; TSG101-PTAP inh: inactive; FUS suppressor: inactive; Abeta yeast res: inactive

Results for O=C(NC(=S)Nc1ccccc1C(=O)O)c1cncc(Br)c1 ?
aSyn yeast inh: inactive; TDP43 rescue: inactive; TSG101-PTAP inh: inactive; FUS suppressor: inactive; Abeta yeast res: inactive

How did S=C(NCCSCc1ccc(Cl)cc1Cl)Nc1ccccc1 do in these assays?
aSyn yeast inh: inactive; TDP43 rescue: 16µM; TSG101-PTAP inh: inactive; FUS suppressor: inactive; Abeta yeast res: inactive

How did CCOc1ccccc1-n1nnnc1SCC(=O)N(C)C1CCS(=O)(=O)C1 (centres undefined) do in these assays?
aSyn yeast inh: inactive; TDP43 rescue: inactive; FUS suppressor: inactive; Abeta yeast res: inactive

What do the screens show for `CSc1ncc(Cl)c(C(=O)Nc2cccc(Cl)c2)n1`?
aSyn yeast inh: inactive; TDP43 rescue: 22µM; TSG101-PTAP inh: inactive; FUS suppressor: inactive; Abeta yeast res: inactive

What do the screens show for `O=C(Nc1ccc(Br)cc1)C1CCCN1S(=O)(=O)c1ccc(F)cc1` (centres undefined)?
TDP43 rescue: 22µM; FUS suppressor: inactive; Abeta yeast res: inactive

How did C/C(=N\O)c1ccc(Cl)cc1Cl do in these assays?
aSyn yeast inh: inactive; TDP43 rescue: inactive; TSG101-PTAP inh: inactive; FUS suppressor: inactive; Abeta yeast res: inactive

What do the screens show for `CC1(C)CC(=O)c2cc(C(=O)Nc3cccc4ccccc34)c(=O)[nH]c2C1`?
aSyn yeast inh: inactive

Results for CN(C)c1ccc(C(CNS(=O)(=O)c2ccc(F)cc2)c2c[nH]c3ccccc23)cc1 (centres undefined) ?
aSyn yeast inh: inactive; TDP43 rescue: inactive; TSG101-PTAP inh: inactive; Abeta yeast res: inactive
